Several values for one entry are separate records, joined by “and”; a condition that tells them apart may be missing. Equal values may be shown once. Inconclusive results are not listed. A call without a number means that no potency is given here. Activity calls are given as the source filed them. Calls come from the whole dose curve; as a rule, active = well fitted cell-killing curve with a large enough effect in the repeat runs; inconclusive = weak or mixed curves, or effect the other way; inactive = no such curve, though single readings can be large or run the other way.
Potency is the fitted concentration of half-maximal effect.

The experiment is described as follows: qHTS assay to identify small molecule antagonists of the glucocorticoid receptor (GR) signaling pathway - cell viability counter screen (AID 720693). Note: nearly all actives have a fitted effect of over 55% in size. Conditions: GR-bla HeLa viability, CellTiter-Glo luminescence, 18 h, with 5 nM dexamethasone present; series mostly up to 58.5 µM. The text has this: National Center for Advancing Translational Sciences [NCATS]
NIH Chemical Genomics Center [NCGC]
U.S. Environmental Protection Agency [EPA]
National Institutes of Environmental Health Sciences [NIEHS]
National Toxicology Program [NTP]
U.S. Food and Drug Administration [FDA]
The Glucocorticoid receptor (GR) is one of the members of the nuclear receptor family of ligand-dependent transcription factors. GR plays a critical role in carbohydrate, protein and lipid metabolisms and programmed cell death. CellSensor GR-bla HeLa cell line (Invitrogen) contains a beta-lactamase reporter gene under the control of the glucocorticoid response element stably integrated into HeLa cells, a cervical cancer cell line that expresses glucocorticoid receptor. The activation of the reporter gene under culture conditions can be detected by fluorescence intensity. This cell line has been used to screen the Tox21 10K compound library and to identify the compounds that inhibit the GR signaling. The cytotoxicity of the Tox21 compound library against the GR-bla HeLa cell line was tested in parallel by measuring the cell viability using CellTiter-Glo assay in the same wells.
Tox21 Assay Protocol Summary:
The GR-bla HeLa cells were dispensed at 1500 cells/5 ul/well in 1536-well black wall/clear bottom plates using a Multidrop Combi (ThermoFisher Scientific, Waltham, MA) dispenser. After the assay plates were incubated at a 37 C/5% CO2 incubator for 4 hours, 23 nL of compounds dissolved in DMSO, positive controls or DMSO only was transferred to the assay plate by a pintool station (Kalypsys, San Diego, CA), followed by addition of 1 uL of dexamethasone (5 nM, final concentration in the well). The plates were incubated at 37 C for 18 hours. After 1 uL of LiveBLAzerTM B/G FRET substrate was added using a Flying Reagent Dispenser (Aurora Discovery, San Diego, CA), the plates were incubated at room temperature (RT) for 2 hours, and fluorescence intensity was measured by an Envision plate reader (PerkinElmer, Shelton, CT). After measurement of bla assay, 3 ul CellTiter-Glo (Promega, Madison, WI) was added to measure the cytotoxicity and the plates were then incubated at RT for 30 min. The luminescence was measured using a ViewLux (Perkin Elmer) plate reader.
In general terms: Quantitative high-throughput screening tests each substance at several concentrations.
With `O=c1n(CC2CO2)c(=O)n(CC2CO2)c(=O)n1CC1CO1` (stereo not given), the Potency result is “inactive”.
As for `COc1ccc(COC(C)=O)cc1`, the entry is “inactive”.
With `CC(N)=O`, the Potency entry was “inactive”.
As to `Oc1c(Cl)cc(Cl)c(Cl)c1Cc1c(O)c(Cl)cc(Cl)c1Cl`, the Potency was 1.69 µM (active) and 21.8 µM (active) and 19.5 µM (active).
In the case of `CCCCCCC(O)CCCCCCCCCCC(=O)O` (stereo not given), the Potency result is “inactive”.
Regarding `CCn1c2ccccc2c2cc(N)ccc21`, the Potency result is “inactive”.
Turning to `CCCCN(CCO)CCCC`, the Potency result was “inactive”.
Turning to `NC(N)=Nc1nc(CSCC/C(N)=N/S(N)(=O)=O)cs1`, the Potency result was “inactive”.
To `OCCOCCN1CCN(C(c2ccccc2)c2ccc(Cl)cc2)CC1` (stereo not given) belongs “inactive”; to `CNCCC(Oc1ccc(C(F)(F)F)cc1)c1ccccc1` (stereo not given), “inactive”; to `Cc1cc(OCCOCC[N+](C)(C)Cc2ccccc2)ccc1C(C)(C)CC(C)(C)C`, 21.3 µM (active) and 17.3 µM (active).
On to `CC(C)CCOCc1ccccc1`, for which the Potency result was “inactive”.
As to `CCN(CC)C(=O)Nc1ccc(OCC(O)CNC(C)(C)C)c(C(C)=O)c1` (stereo not given), the Potency result was “inactive”.
For `OCCN1CCNCC1`, the Potency result is “inactive”.
To `O=C1OC2(c3ccc(O)cc3Oc3cc(O)ccc32)c2ccccc21` belongs “inactive”.
Regarding `O=C(O)c1cc(Cl)cc(Cl)c1`, the Potency result is “inactive”.
Take `NC(Cc1ccc(Cl)cc1)C(=O)O` (stereo not given): the Potency result is “inactive”.
For `Cc1cc(C(C)(C)C)c(O)c(C(C)(C)C)c1`, the Potency result was “inactive”.
In the case of `CCCCC(CC)COC(=O)CC(C(=O)OCC(CC)CCCC)S(=O)(=O)O` (stereo not given), the Potency entry is “inactive”.
`CNC1(C)C2CCC(C2)C1(C)C` (stereo not given): the Potency entry is “inactive”.
Turning to `O=Nc1ccc(Nc2ccccc2)cc1`, the Potency result is “inactive”.
As for `CC(=O)N[C@@H](CS)C(=O)O`, the entry is “inactive”; as for `c1ccc2c(c1)-c1cccc3c1c-2cc1ccccc13`, “inactive”; as for `CCc1cc(C(C)(C)C)c(O)c(C(C)(C)C)c1`, “inactive”.
To `C=C(C)C(=O)O` belongs “inactive”; to `CC[C@]1(O)C[C@@H]2CN(CCc3c([nH]c4ccccc34)[C@@](C(=O)OC)(c3cc4c(cc3OC)N(C)[C@H]3[C@@](O)(C(=O)OC)[C@H](OC(C)=O)[C@]5(CC)C=CCN6CC[C@]43[C@@H]65)C2)C1`, “inactive”; to `c1cc(C(c2ccc(OCC3CO3)cc2)C(c2ccc(OCC3CO3)cc2)c2ccc(OCC3CO3)cc2)ccc1OCC1CO1` (stereo not given), “inactive”.
Regarding `O=C(O)CP(=O)(O)O`, the Potency result was “inactive”.
As for `NCCO`, the Potency entry was “inactive”.
As to `CCn1cc(C(=O)O)c(=O)c2cc(F)c(N3CCNC(C)C3)c(F)c21` (stereo not given), the Potency result is “inactive”.
Turning to `c1cnc2cc3c(cc2n1)C1CNCC3C1`, the Potency entry is “inactive”.
With `CC(C)C(=O)c1c(C(C)C)nn2ccccc12`, the Potency entry is “inactive”.
As for `CC(COc1ccccc1)N(CCCl)Cc1ccccc1` (stereo not given), the Potency entry is “inactive”.
`CCCCOCCOC(=O)c1ccccc1C(=O)OCCOCCCC`: the Potency entry was “inactive”.
On to `Nc1nc2ccccc2[nH]1`, for which the Potency entry was “inactive”.
As for `COC(=O)[C@H]1[C@H]2C[C@@H]3c4[nH]c5cc(OC)ccc5c4CCN3C[C@H]2C[C@@H](OC(=O)c2cc(OC)c(OC)c(OC)c2)[C@@H]1OC`, the entry is “inactive”; as for `CCC[C@H](N[C@@H](C)C(=O)N1[C@H](C(=O)O)C[C@@H]2CCCC[C@@H]21)C(=O)OCC`, “inactive”; as for `COC(=O)c1cccc(C(=O)OC)c1`, “inactive”.
As for `COc1ccc(CCN(C)CCCC(C#N)(c2ccc(OC)c(OC)c2)C(C)C)cc1OC` (stereo not given), the Potency result was “inactive”.
On to `CCC(CO)(CO)COCC(CC)(CO)CO`, for which the Potency entry was “inactive”.

These data come from PubChem BioAssay (Tox21).
